Hit rate of the full screen: of about 310,000 compounds, about 1,700 (0.55%) were called active. Cut-off read from the data, not from the text of the source: active = inhibition above about 50%; inactive = the rest. What follows is part of a selection rich in actives, with near analogues and random picks from the rest.

The target in the test is Histone-lysine N-methyltransferase NSD2 (Homo sapiens) (UniProt O96028). Briefly: blockers of NSD2 lysine methylation activity – biochemical, AlphaScreen, single concentration, set 2, primary screen (AID 743445). To be noted: NSD2 peptide methylation, 120 min, at 12.5 µM, active compounds read high.
Chain of Histone-lysine N-methyltransferase NSD2 (Homo sapiens) (O96028 whole entry, looked up): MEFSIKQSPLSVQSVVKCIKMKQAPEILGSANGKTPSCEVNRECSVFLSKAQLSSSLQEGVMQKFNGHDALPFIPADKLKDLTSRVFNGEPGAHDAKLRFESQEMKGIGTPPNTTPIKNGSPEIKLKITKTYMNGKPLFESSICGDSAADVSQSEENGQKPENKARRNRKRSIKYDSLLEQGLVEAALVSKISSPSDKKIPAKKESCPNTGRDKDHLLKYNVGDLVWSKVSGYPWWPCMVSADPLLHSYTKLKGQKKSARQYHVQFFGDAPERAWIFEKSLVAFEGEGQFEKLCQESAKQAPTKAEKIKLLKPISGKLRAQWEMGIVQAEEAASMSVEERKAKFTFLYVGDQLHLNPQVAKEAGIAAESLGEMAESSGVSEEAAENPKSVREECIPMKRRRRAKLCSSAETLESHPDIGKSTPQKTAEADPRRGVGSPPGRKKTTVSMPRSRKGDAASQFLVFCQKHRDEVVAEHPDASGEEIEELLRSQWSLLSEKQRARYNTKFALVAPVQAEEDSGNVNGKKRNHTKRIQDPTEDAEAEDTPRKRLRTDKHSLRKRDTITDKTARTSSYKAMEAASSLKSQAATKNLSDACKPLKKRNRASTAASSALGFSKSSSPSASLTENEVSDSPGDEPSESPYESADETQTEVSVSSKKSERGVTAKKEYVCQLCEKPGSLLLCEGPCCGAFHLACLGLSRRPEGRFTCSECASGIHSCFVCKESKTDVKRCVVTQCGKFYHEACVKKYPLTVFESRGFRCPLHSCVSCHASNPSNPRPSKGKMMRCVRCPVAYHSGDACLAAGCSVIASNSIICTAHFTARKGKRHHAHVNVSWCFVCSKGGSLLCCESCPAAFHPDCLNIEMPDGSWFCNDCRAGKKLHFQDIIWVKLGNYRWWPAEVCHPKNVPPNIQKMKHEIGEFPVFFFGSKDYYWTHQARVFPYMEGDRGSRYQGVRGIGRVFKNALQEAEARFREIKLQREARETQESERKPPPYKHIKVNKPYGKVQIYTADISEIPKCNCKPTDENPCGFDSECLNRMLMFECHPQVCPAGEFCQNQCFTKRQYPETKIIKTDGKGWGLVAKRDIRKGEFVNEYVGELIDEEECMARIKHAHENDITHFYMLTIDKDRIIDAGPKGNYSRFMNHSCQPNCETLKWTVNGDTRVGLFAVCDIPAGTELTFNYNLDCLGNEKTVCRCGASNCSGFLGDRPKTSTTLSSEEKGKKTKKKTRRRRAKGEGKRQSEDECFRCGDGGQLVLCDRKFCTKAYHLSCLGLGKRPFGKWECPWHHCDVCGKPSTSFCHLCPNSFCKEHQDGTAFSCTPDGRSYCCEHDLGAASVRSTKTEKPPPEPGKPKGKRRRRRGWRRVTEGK
For `CCCCCCCCC(=O)NCCOc1ccccc1`, the inhibition was 1.73% (inactive). For the compound `CN(C(=O)CCN1C(=O)/C(=C/c2ccccc2F)SC1=S)C1CCS(=O)(=O)C1` (centres undefined), the inhibition is -1.43% (inactive). For `COc1ccc(CCNC(=O)CSc2nc3c([nH]2)c(=O)n(C)c(=O)n3C)cc1`, the inhibition was -8.19% (inactive). Take `OC(c1ccccc1)c1nc(/C=C/c2ccc(C(F)(F)F)cc2)cs1` (centres undefined): the inhibition was -1.07% (inactive). Take `OC[C@@H]1CN(Cc2cccs2)C[C@H](n2cnc3c(NC4CCCC4)ncnc32)O1`: the inhibition was -1.52% (inactive). In the case of `CCOc1cc(/C=C/C(=O)OCC(=O)NCCN2C(=O)CSC2=O)ccc1OCC(C)C` it was 128% (active); in that of `Cc1ccc(S(=O)(=O)N[C@H](CO)C(C)C)cc1`, -1.39% (inactive). Regarding `CCC(=O)N1CCc2cc(S(=O)(=O)CCC(=O)N3CCN(c4ccccc4F)CC3)ccc21`, the inhibition was -2.83% (inactive). Under `CCN(CC)S(=O)(=O)c1ccc(N2CCN(C)CC2)c(NC(=O)Nc2ccccc2F)c1` stands 78.4% (active). In the case of `COc1ccc(-c2cc(-c3nnc(SCc4ccc([N+](=O)[O-])cc4)n3N)[nH]n2)cc1`, the inhibition was -2.18% (inactive).

Take `O=C(NC1CCCCC1)c1ccc(-c2ccc(Cl)cc2)o1`: the inhibition is -1.75% (inactive).

With `O=[N+]([O-])c1ccccc1Nc1ccc(O)cc1`, the inhibition was 81% (active). Take `COc1ccc(OC)c(-c2csc(-c3cccs3)n2)c1`: the inhibition is 126% (active). `O=C(NN=Cc1ccc(N2CCOCC2)cc1)c1cc2ccccc2cc1O`: the inhibition is -0.134% (inactive). As to `Cc1ccnc(N2CCCC(C(=O)NC3CC3)C2)n1` (centres undefined), the inhibition is -1.73% (inactive). `CCCCN1CCN(C(=O)c2ccc3c(c2)NC(=O)C(C)(C)O3)CC1`: the inhibition was 8.11% (inactive). Turning to `CC(C)(C)CC(=O)Nc1nc(C(N)Cc2ccc(C(F)(F)F)cc2)cs1` (centres undefined), the inhibition was 14% (inactive). In the case of `O=C(CSc1nc2ccccc2n1Cc1ccccc1Cl)N/N=C\c1c[nH]c2ccccc12`, the inhibition was 3% (inactive). With `COc1cc(C(=O)Nn2c(O)c(C3=c4ccccc4=NC3=O)sc2=S)ccc1O`, the inhibition is 51.8% (active). Regarding `O=C(Nc1cccnc1Cl)c1cc(-c2cccc(Cl)c2)on1`, the inhibition is -7.36% (inactive). `Cc1sc2ncnc(SCC(=O)Nc3ccc(CN4CCCC4)cc3)c2c1C`: the inhibition is 56.5% (active).

Turning to `CCOC(=O)c1nnn(-c2nc(OC)nc(N(C)C)n2)c1-c1ccccc1`, the inhibition is -2.39% (inactive).

With `COC(=O)/C=C/C(=O)NCc1ccco1`, the inhibition was 0.685% (inactive). `O=C(Nc1ccccc1[N+](=O)[O-])C1C(c2ccccc2)=C1c1ccccc1`: the inhibition is -5.32% (inactive). As to `O=C(Cc1cccs1)Nc1nnc(SCc2ccc(F)cc2)s1`, the inhibition was 0.676% (inactive).

As for `O=C(CNC(=O)C1COc2ccccc2O1)N/N=C/c1cc(Br)c(O)c(Br)c1` (centres undefined), the inhibition is 26.9% (inactive). With `COc1ccccc1CNC(=O)c1cc(-c2cc(F)ccc2OC)n[nH]1`, the inhibition was 4.87% (inactive).

In the case of `O=C1Nc2ccccc2OC1CC(=O)N1CCCCCCC1` (centres undefined), the inhibition was 4.5% (inactive).

On to `Cc1ccc(-c2ccc(/C=N/NC(=O)CN3CCOCC3)o2)cc1[N+](=O)[O-]`, for which the inhibition is 59.9% (active). In the case of `CC(=O)Nc1cccc(-c2cc3nc(NCc4cccnc4)n(C)c(=O)c3s2)c1` it was -4.37% (inactive); in that of `O=C(CSc1nc2ccccc2s1)N=Nc1c(O)[nH]c2ccccc12`, 2.59% (inactive). `C=CCNC(=O)CCCOc1cccc(C)c1`: the inhibition is -2.74% (inactive).

As for `Cc1[nH][nH]c(=O)c1C(c1ccc2c(c1)OCO2)c1c(C)[nH][nH]c1=O`, the inhibition is 84.4% (active). With `C=CCc1cccc2cc(C(=O)OCC)c(=O)oc12`, the inhibition is 3.09% (inactive). `CCC(=O)N1CCc2cc(S(=O)(=O)NC(C(=O)N3CCc4ccccc4C3)C(C)C)ccc21` (centres undefined): the inhibition is 59.8% (active). Under `CCOC(=O)c1csc(NC(=O)C2CCCN(S(=O)(=O)c3ccc(Cl)s3)C2)n1` (centres undefined) stands 2.06% (inactive); under `Cc1ccc(-n2c(SCC(=O)Nc3ccc(S(=O)(=O)Nc4nccs4)cc3)nnc2-c2ccncc2)cc1`, 6.51% (inactive). On to `CCOC(=O)C1(Cc2ccccc2)CCN(Cc2cn(C(C)=O)c3ccccc23)CC1`, for which the inhibition is 3.51% (inactive). `CCOC(=O)c1c(C)[nH]c2c1-c1ccccc1C(=O)C2=O`: the inhibition is 82.9% (active).

As for `COc1ccc(C(=O)N2CCCCC2c2cc(C(=O)Nc3ccc(F)c(Cl)c3)no2)cc1` (centres undefined), the inhibition was -0.843% (inactive). Consider `COc1cccc2cc(/C(C)=N/NC(=O)c3ccco3)oc12`, for which the inhibition is -1.2% (inactive). `C=CCc1cccc2cc(C(=O)NC3CCCC3)c(=O)oc12`: the inhibition is -2.76% (inactive). `CN(C)S(=O)(=O)c1cccc(C(=O)N/N=C\c2ccco2)c1`: the inhibition is 3.26% (inactive).

Consider `Cc1ccccc1S(=O)(=O)NC(=O)C1(C)CCN1C(=O)C1(c2ccccc2)CCCC1` (centres undefined), for which the inhibition was -0.963% (inactive).

`COC(=O)c1nc(NC(=O)c2ccccc2)n[nH]1`: the inhibition was 64.1% (active).

For the compound `O=C1C=C(NS(=O)(=O)c2ccccc2)C(=O)c2ccccc21`, the inhibition was 16.2% (inactive).

For the compound `COc1ccc(OC)c(-c2csc(NC(=O)COC(=O)C3CC3)n2)c1`, the inhibition was -2.87% (inactive).

In the case of `COc1ccccc1-c1cc(NC(C)=O)c2ncc(-c3ccc(F)cc3)n2c1`, the inhibition was -0.432% (inactive).

As for `COc1ccc(NC(=O)C2(C)Cc3c(-c4cccc(NC(C)=O)c4)ccnc3O2)cc1OC` (centres undefined), the inhibition is 1.97% (inactive). As to `O=C(CSc1nc2ccccc2s1)NN=Cc1ccc(O)cc1O`, the inhibition is 9.45% (inactive). Take `COc1ccc(CCc2nc(-c3cccs3)no2)cc1`: the inhibition was -6.21% (inactive). Take `Cc1cc(C)cc(-c2nnc(SCC(=O)NC3CC3)o2)c1`: the inhibition is 0.103% (inactive). As to `Cc1ccccc1NC(=O)COC(=O)c1ccc(Sc2ncn[nH]2)c([N+](=O)[O-])c1`, the inhibition is -0.523% (inactive). Take `Cc1cccc(N=Nc2c(C)[nH]n(-c3ccccc3)c2=O)c1`: the inhibition was 9.54% (inactive). On to `O=C(CSc1nc2c(c(=O)[nH]1)CCCC2)N1CCCCC1`, for which the inhibition is -1.56% (inactive). Take `Cc1ccccc1NC(=O)CCOc1ccccc1`: the inhibition was -2.79% (inactive). Under `O=C(CCS(=O)(=O)c1ccccc1)Nc1ccc(Cl)c(Cl)c1` stands -0.439% (inactive); under `CC(C)(C)CC(=O)Nc1nnc(SCC(=O)NCc2cccs2)s1`, 63.2% (active). As for `COc1cccc(N2CCN(CC(=O)N(C)Cc3ccc(F)cc3)CC2)c1`, the inhibition is 2.97% (inactive).

The term inhibition denotes the relative decrease from the control value, in per cent.

These data come from PubChem BioAssay AID743445 (Broad Institute, 2014).
